# According to PubChem BioAssay (NCATS):
# A number with no mark means an inactive call. Inconclusive results are not listed. A call without a number means that no potency is given here. Calls of active or inactive are those of the source. Unless noted, calls come from the whole dose curve; as a rule, active = well fitted curve in the direction sought with a large enough effect; inconclusive = small, poorly fitted or top-dose-only effect, or another doubt; inactive = no such curve, though single readings can be large; an effect the other way counts as inactive or inconclusive.
# How the values were obtained:
# [1] = biological target: Muscarinic acetylcholine receptor M1 (Rattus norvegicus) (UniProt P08482); assay: qHTS Assay for Antagonists of Acetylcholine Muscarinic M1 Receptor: Measurement of IP-One Response (AID 944); note: nearly all actives have a fitted effect of over 75% in size; note: potency is the fitted concentration of half-maximal effect
# Sequence of Muscarinic acetylcholine receptor M1 (Rattus norvegicus) (P08482 whole entry, looked up): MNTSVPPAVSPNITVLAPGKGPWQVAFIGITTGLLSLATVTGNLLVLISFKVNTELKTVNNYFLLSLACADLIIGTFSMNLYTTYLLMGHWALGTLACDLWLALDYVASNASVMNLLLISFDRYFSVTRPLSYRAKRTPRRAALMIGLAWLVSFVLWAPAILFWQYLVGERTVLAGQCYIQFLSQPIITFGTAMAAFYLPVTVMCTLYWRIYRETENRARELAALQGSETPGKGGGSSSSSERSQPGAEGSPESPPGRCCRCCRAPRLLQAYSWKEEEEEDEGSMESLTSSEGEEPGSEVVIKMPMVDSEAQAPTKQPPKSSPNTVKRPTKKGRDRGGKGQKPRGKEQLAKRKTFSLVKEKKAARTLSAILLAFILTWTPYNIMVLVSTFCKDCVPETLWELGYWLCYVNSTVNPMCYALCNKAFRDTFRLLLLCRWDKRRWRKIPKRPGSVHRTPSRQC
# How it was run: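 CHO cells stably expressing rat M1, pretreated 10 min with compound, then stimulated 30 min with carbachol at EC80 (200 nM) in LiCl-containing buffer pH 7.4; IP1 accumulation read by HTRF competition (665/620 nm).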
# [2] = Cell Viability - SK-N-SH (AID 435; calls by dose curve;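 note: potency is the fitted concentration of half-maximal effect; compound exposure lasted 40 h at 37 °C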); conditions: SK-N-SH neuroblastoma cell viability qHTS
# How it was run: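 Luminescent ATP signal served as the viability read-out after 40 hours of compound treatment of human neuroblastoma SK-N-SH cells. Concentration-response data, scaled between DMSO and 100 uM tamoxifen, gave AC50 values by standard Hill modeling.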
# [3] = Cell Viability - H-4-II-E (AID 543); note: nearly all actives have a fitted effect of over 35% in size
# How it was run: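 Rat hepatoma H-4-II-E cells, 1500 per well, treated 40 h at 37 °C in complete medium. Cellular ATP read by CellTiter-Glo luminescence; AC50 from Hill fits of concentration-response.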
# [4] = Cellular Toxicity (caspase-3) SHSY5Y (AID 657);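 note: cells exposed to compound for 16 hours at 37 °C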
# How it was run: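 qHTS, SH-SY5Y, 1500 cells/well, 5 h pre-incubation 37 °C; compound 16 h 37 °C; Caspase-Glo 3/7 1 h RT; luminescence. Norm.: DMSO = 0, 10 uM staurosporine = 100%. Hill fit → AC50.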
# [5] = Cellular Toxicity (caspase-3) N2a (AID 665);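 note: compound exposure lasted 16 h at 37 °C before readout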
# How it was run: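 Mouse N2a neuroblastoma cells, 1500 per well, treated 16 h at 37 °C in complete medium; caspase-3/7 activity by Caspase-Glo luminescence after 1 h. Normalized to DMSO and 10 uM staurosporine; AC50 from Hill fits.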
# [6] = Cellular Toxicity (caspase-3) Renal Proximal Tubule (AID 667);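 note: cells exposed to compound for 16 hours at 37 °C before detection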
# How it was run: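 AC50 derived by standard Hill fit of concentration-response data, normalized between DMSO basal and 10 uM staurosporine as 100% stimulation. Cells: primary rat kidney proximal tubule, 16 h treatment at 37 °C.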
# [7] = Cell Viability - LYMP2-015 (AID 971); note: nearly all actives have a fitted effect of over 55% in size
# How it was run: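 LYMP2-015 human lymphoblastoid cells (2500/well) in complete medium, compound-treated 24 h at 37 C; viability read as cellular ATP by CellTiter-Glo luminescence after 30 min at room temperature. AC50 from Hill-equation fits of qHTS concentration-response data.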
# [8] = Cell Viability - LYMP2-023 (AID 975);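 note: cellular ATP measured by luciferase luminescence as viability proxy; series mostly up to about 92 µM; nearly all actives have a fitted effect of over 55% in size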
# How it was run: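 LYMP2-023 human lymphoblastoid cells, 2500/well, preincubated 5 hr at 37 C, then compound-treated 24 hr at 37 C in complete medium. CellTiter-Glo luminescence (ATP) after 30 min at room temperature; AC50 from Hill-equation fits; tetraoctylammonium bromide positive control.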
# [9] = Cell Viability - LYMP2-022 (AID 987); note: nearly all actives have a fitted effect of over 55% in size
# How it was run: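 LYMP2-022 lymphoblastoid cells (2500/well, complete medium) were treated with compounds for 24 hours at 37 C; intracellular ATP was then read by CellTiter-Glo luminescence after 30 min at room temperature. AC50 values were derived from Hill-equation fits.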
# [10] = biological target: Thyroid hormone receptor beta (Homo sapiens) (UniProt P10828); assay: qHTS assay for small molecule agonists of thyroid hormone receptor beta signaling (AID 588545; calls by dose curve)
# Sequence of Thyroid hormone receptor beta (Homo sapiens) (P10828 whole entry, looked up): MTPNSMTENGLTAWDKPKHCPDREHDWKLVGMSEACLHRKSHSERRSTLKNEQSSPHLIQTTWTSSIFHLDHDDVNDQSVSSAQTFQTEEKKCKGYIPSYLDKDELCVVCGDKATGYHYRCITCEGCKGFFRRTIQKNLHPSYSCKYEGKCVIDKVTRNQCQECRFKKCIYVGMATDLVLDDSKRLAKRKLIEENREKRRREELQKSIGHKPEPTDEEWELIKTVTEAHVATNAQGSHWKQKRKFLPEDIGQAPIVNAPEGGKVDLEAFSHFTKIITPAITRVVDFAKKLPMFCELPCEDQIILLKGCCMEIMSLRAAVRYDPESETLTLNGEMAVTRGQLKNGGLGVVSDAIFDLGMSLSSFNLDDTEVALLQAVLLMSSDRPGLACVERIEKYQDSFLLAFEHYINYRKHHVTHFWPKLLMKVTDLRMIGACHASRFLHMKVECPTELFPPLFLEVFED
# How it was run: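 Beta-lactamase reporter activity under TR response element control is measured in HEK 293 cells after 18 hrs compound exposure. Signal is ratiometric CCF4 fluorescence, 460/530 nm.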
# [11] = qHTS assay for small molecule disruptors of the mitochondrial membrane potential - 1 hr assay (AID 651754; calls by dose curve; note: nearly all actives have a fitted effect of over 35% in size)
# How it was run: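 HepG2 cells, attached overnight, were exposed to compound for 1 hr at 37C, then stained 30 min with a potentiometric dye. Ratio of red aggregate (590nm) to green monomer (535nm) fluorescence reports membrane potential; collapse shifts signal toward green.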
# [12] = qHTS assay for small molecule disruptors of the mitochondrial membrane potential - 5 hr assay (AID 651755; calls by dose curve; note: nearly all actives have a fitted effect of over 40% in size)
# How it was run: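 HepG2, 2,000 cells/well, overnight attach; cpd or DMSO 5 hr, 37C/5% CO2; Mito-MPS 30 min 37C; fluor 490/535 + 540/590 nm.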
# [13] = qHTS assay for environmental chemicals that activate the Aryl hydrocarbon Receptor (AhR) signaling pathway (AID 651777); conditions: 1A2-DRE human hepatoma cells, luciferase, 24 h; activation: stronger effect = higher value; note: nearly all actives have a fitted effect of over 15% in size
# How it was run: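 Stable CYP1A2 promoter/DRE-luciferase human hepatoma line treated 24 hr; One-Glo luminescence, 30 min RT.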
# [14] = qHTS assay for cell viability of HEK293 cells (AID 743288); conditions: ATP luminescence (CellTiter-Glo), 18 h, stronger effect = lower value; note: nearly all actives have a fitted effect of over 50% in size
# How it was run: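 HEK293 parental, 2,000 cells/well; ≥5 h pre-incubation 37 C; pintool compound addition; 18 h, 37 C; CellTiter-Glo 30 min RT; luminescence read.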
# [15] = Cell Viability - Renal Proximal Tubule (AID 545); note: nearly all actives have a fitted effect of over 40% in size
# How it was run: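 Luminescent ATP signal (CellTiter-Glo) served as the viability read-out after 40 hr compound exposure of freshly isolated rat proximal tubule cells at 37 °C. Concentration-dependent ATP loss was fitted with the Hill equation to give AC50.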
# [16] = Cell Viability - LYMP2-009 (AID 968); note: series mostly up to about 92 µM; nearly all actives have a fitted effect of over 55% in size
# [17] = biological target: Vitamin D3 receptor (Homo sapiens) (UniProt P11473); assay: qHTS assay for small molecule antagonists of vitamin D receptor signaling (AID 588541; calls by dose curve;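 note: receptor activated by calcitriol during compound treatment; series mostly up to about 77 µM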)
# Sequence of Vitamin D3 receptor (Homo sapiens) (P11473 whole entry, looked up): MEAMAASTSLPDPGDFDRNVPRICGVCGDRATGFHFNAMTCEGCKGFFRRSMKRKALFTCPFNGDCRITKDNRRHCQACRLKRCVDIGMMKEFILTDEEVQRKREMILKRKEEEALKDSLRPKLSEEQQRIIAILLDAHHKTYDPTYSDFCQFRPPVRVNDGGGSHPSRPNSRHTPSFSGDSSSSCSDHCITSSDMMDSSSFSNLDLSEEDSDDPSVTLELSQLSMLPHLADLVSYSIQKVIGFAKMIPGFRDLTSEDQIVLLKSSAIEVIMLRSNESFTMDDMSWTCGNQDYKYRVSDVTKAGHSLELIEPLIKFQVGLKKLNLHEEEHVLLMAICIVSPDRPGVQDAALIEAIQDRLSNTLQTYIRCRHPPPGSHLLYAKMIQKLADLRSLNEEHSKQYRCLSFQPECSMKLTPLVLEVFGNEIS
# How it was run: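 Antagonist-mode beta-lactamase reporter assay: HEK293T VDR-UAS-bla cells were exposed to titrated compound alongside 1-alpha,25-dihydroxyvitamin D3 at 3 nM final for 16 h. Values were normalized to the 50 nM agonist control and DMSO basal, with IC50 and efficacy from Hill equation fits.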
# [18] = qHTS assay for small molecule agonists of the antioxidant response element (ARE) signaling pathway measured by Nrf2-dependant transcriptional activity (AID 720636; active = well fitted curve in the direction sought with a large enough effect in the repeat runs; an effect the other way counts as inactive or inconclusive;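 note: HepG2 cells with an ARE-driven luciferase reporter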)
# How it was run: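 Reporter gene assay, HepG2 ARE-luc: 16 hr compound, 37 C, 5% CO2; read-out luciferase luminescence.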
smiles,measurement,setting,value
C[C@@H]1Cc2cc3c(cc2C(c2ccc(N)cc2)=NN1)OCO3,Potency,[1],inactive
CC(=O)c1c(O)c(C)c(O)c(Cc2c(O)c3c(c(C(=O)/C=C\c4ccccc4)c2O)OC(C)(C)C=C3)c1O,Potency,[1],inactive
O=C(O)[C@H]1[C@H](C(=O)O)[C@H]2CC[C@@H]1O2,Potency,[1],inactive
NC[C@H](O)c1cc(O)c(O)cc1F,Potency,[1],inactive
CC(=O)[C@@H]1CC[C@H]2[C@H]3CC[C@H]4C[C@@H](O)CC[C@]4(C)[C@@H]3CC[C@]12C,Potency,[1],inactive
C[C@@H]1O[C@H]1P(=O)(O)O,Potency,[1],inactive
CCNC(=O)[C@@H]1O[C@@H](n2cnc3c(N)ncnc32)[C@@H](O)[C@H]1O,Potency,[1],inactive
CC(C)N[C@@H](C)Cc1ccc(I)cc1,Potency,[1],14.1 µM (active)
NC(=O)CN1C[C@@H](O)CC1=O,Potency,[1],inactive
C[Se]C[C@@H](N)C(=O)O,Potency,[1],inactive
Nc1ncnc2c1ncn2[C@@H]1O[C@@H](COP(=O)(O)CP(=O)(O)OP(=O)(O)O)[C@H](O)[C@@H]1O,Potency,[1],inactive
CCCN1CC[C@@H]2c3cc(O)ccc3CC[C@H]21,Potency,[1],14.1 µM (active)
N[C@H](Cc1ccc(N(CCCl)CCCl)cc1)C(=O)O,Potency,[1],inactive
COC(=O)[C@H](N)CCCN=C(N)N[N+](=O)[O-],Potency,[1],inactive
CN1C[C@@H](CS(=O)(=O)N(C)C)C[C@H]2c3cccc4c3c(cn4C)C[C@@H]21,Potency,[1],inactive
CC(=O)OCC1=C(C(=O)[O-])N2C(=O)[C@@H](NC(=O)CCC[C@@H](N)C(=O)[O-])[C@@H]2SC1.[Zn+2],Potency,[1],inactive
CCN(CC)c1ncnc2c1ncn2[C@@H]1O[C@@H](COP(=O)(O)OP(=O)(O)C(Br)(Br)P(=O)(O)O)[C@H](O)[C@@H]1O,Potency,[1],inactive
C[C@@]12CC[C@H]3[C@@H](CCC4=C(O)C(=O)CC[C@]43C)[C@H]1CCC2=O,Potency,[1],inactive
BrCCc1ccccc1,Potency,[2],> 92 µM
same,Potency,[3],inactive
same,outcome,[4],inactive
same,outcome,[5],inactive
same,outcome,[6],inactive
same,Potency,[7],inactive
same,Potency,[8],inactive
same,Potency,[9],inactive
same,Potency,[10],inactive
same,Potency,[11],inactive
same,Potency,[12],inactive
same,activation,[13],-0.177%
same,max response,[14],-1.44%
CCC#N,Potency,[2],> 92 µM
same,Potency,[3],inactive
same,outcome,[15],inactive
same,outcome,[4],inactive
same,outcome,[5],inactive
same,outcome,[6],inactive
same,Potency,[16],inactive
same,Potency,[7],inactive
same,Potency,[8],inactive
same,outcome,[17],inactive
same,Potency,[10],inactive
same,Potency,[18],inactive
same,max response,[14],-7.94%
